High-throughput results from PubChem BioAssay.
Most compounds without a hit are left out; they make up all but 2.8% or so of the library.
pPAFAH inh – pPAFAH (human) enzyme inhibition. Q13093. recombinant pPAFAH, FP-rhodamine probe fluorescence polarization. inhibition, % at 3.39 µM. 330,000 compounds, 1.5% hits;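 active = inhibition above the mean inhibition across the screen plus 3 SD, cut at about 25% in these data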;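 also: inhibitors block binding of the rhodamine activity-based probe so polarization drops; 0% = enzyme with DMSO and 100% = wells lacking pPAFAH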
PME-1 primary – blocks human protein phosphatase methylesterase 1 | AID 2130 | Q9Y570 | inhibition, % at 5.9 µM | 320,000 compounds, 0.53% hits | recombinant PME-1, FP-Rh probe fluorescence polarization;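 active = inhibition above the campaign mean of all compounds plus 3 SD, cut at about 26% in these data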;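 also: competitive labeling of PME-1 active site by serine hydrolase directed probe; 0% = PME-1 with DMSO and 100% = wells lacking PME-1 enzyme; inhibitors block probe labeling so polarization falls and inhibition rises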
Target sequence (Q9Y570 whole entry, looked up): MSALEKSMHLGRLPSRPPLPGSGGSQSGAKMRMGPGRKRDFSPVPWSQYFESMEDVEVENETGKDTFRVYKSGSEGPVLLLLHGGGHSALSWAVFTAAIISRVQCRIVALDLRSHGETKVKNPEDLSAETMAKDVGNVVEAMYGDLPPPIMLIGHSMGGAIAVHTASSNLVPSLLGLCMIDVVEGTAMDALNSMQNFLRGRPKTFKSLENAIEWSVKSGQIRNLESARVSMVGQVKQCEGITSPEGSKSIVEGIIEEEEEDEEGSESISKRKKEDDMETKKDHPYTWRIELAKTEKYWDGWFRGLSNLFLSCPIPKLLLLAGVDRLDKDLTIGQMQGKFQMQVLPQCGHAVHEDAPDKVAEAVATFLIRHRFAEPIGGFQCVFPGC
Fam108B inh – counter-screen for RBBP9 inhibitors: inhibitors of mouse Fam108B | recombinant Fam108B, FP-Rh probe fluorescence polarization | 300,000 compounds, 0.33% hits | inhibition, % at 9.51 µM | AID 1947;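 active = inhibition above the screen mean inhibition plus 3 SD, computed separately per campaign, cut at about 18% in these data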;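 also: inhibitors lower polarization as less probe binds the enzyme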
PAFAH1B3 inh – blocks human PAF acetylhydrolase 1B catalytic subunit 3; inhibition, % at 3.39 µM; Q15102; 340,000 compounds, 0.28% hits; recombinant PAFAH1B3, FP-rhodamine probe, fluorescence polarization;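 active = inhibition above the screen-wide average of all tested compounds plus 3 SD, cut at about 25% in these data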;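 also: 0% = enzyme with DMSO only and 100% = wells lacking PAFAH1B3 protein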
PAFAH2 inh – inhibitors of human PAFAH2 | Q99487 | recombinant PAFAH2, FP-rhodamine activity probe, fluorescence polarization | inhibition, % at 3.39 µM | 340,000 compounds, 0.99% hits | AID 492956;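 active = inhibition above the mean over all tested compounds plus 3 SD, cut at about 30% in these data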;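 also: inhibitors block probe labeling of enzyme so polarization drops; 0% = enzyme with DMSO and 100% = wells lacking PAFAH2 protein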
PAFAH1B2 inh – PAFAH1B2 (human) inhibition. P68402. recombinant PAFAH1B2, FP-rhodamine activity probe, fluorescence polarization. inhibition, % at 3.39 µM. 340,000 compounds, 1.2% hits. AID 492953;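 active = inhibition above the mean of all tested compounds plus 3 SD, cut at about 24% in these data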;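 also: 0% = enzyme with DMSO and 100% = wells lacking PAFAH1B2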
* hit, by the source's call.

How did CC(=O)Nc1ccc(NC(=O)c2ccc(NS(=O)(=O)c3cc(C(C)(C)C)cc(C)c3C)cc2)cc1 do in these assays?
pPAFAH inh: -10.7; PME-1 primary: -51.6; Fam108B inh: -26.9; PAFAH1B3 inh: -44.7; PAFAH2 inh: -50.0; PAFAH1B2 inh: -27.6

How did O=C(NCc1ccc2c(c1)OCO2)c1nnc(Cc2ccc(Cl)cc2)o1 do in these assays?
pPAFAH inh: 28.8*; PME-1 primary: 6.0; Fam108B inh: -5.6; PAFAH1B3 inh: 2.3; PAFAH2 inh: 2.3; PAFAH1B2 inh: -3.7

How did CCOC(=O)Cc1csc(NC(=O)CSc2nc(-c3ccccc3)c(C#N)c(=O)[nH]2)n1 do in these assays?
pPAFAH inh: -3.1; PME-1 primary: -1.0; Fam108B inh: 6.0; PAFAH1B3 inh: 13.9; PAFAH2 inh: 0.0; PAFAH1B2 inh: 65.1*

What do the screens show for `CCc1nn(CC(=O)NCCC(C)C)c(=O)c2cc3c(OC)cccc3n12`?
pPAFAH inh: -3.3; PME-1 primary: -3.5; Fam108B inh: -9.2; PAFAH1B3 inh: 1.5; PAFAH2 inh: 7.1; PAFAH1B2 inh: -1.9

How did O=C(CSc1ccccc1)NCCc1ccc(F)cc1 do in these assays?
pPAFAH inh: -0.6; PME-1 primary: 1.1; Fam108B inh: -1.9; PAFAH1B3 inh: -1.1; PAFAH2 inh: -4.4; PAFAH1B2 inh: 27.5*

What do the screens show for `CCCCNC(=O)c1ccccc1SCc1c(C)noc1C`?
pPAFAH inh: 1.6; PME-1 primary: 3.4; Fam108B inh: -4.6; PAFAH1B3 inh: 6.3; PAFAH2 inh: 6.1; PAFAH1B2 inh: -6.0

What do the screens show for `O=S(=O)(Nc1ccccc1Cl)c1ccc(NS(=O)(=O)c2cccs2)cc1`?
pPAFAH inh: 26.0*; PME-1 primary: -0.1; Fam108B inh: 8.0; PAFAH1B3 inh: 11.4; PAFAH2 inh: 14.6; PAFAH1B2 inh: 13.1

What do the screens show for `CS(=O)(=O)ON=C1CCN(S(=O)(=O)c2ccccc2)CC1`?
pPAFAH inh: -0.7; PME-1 primary: -3.0; Fam108B inh: 0.2; PAFAH1B3 inh: 9.1; PAFAH2 inh: 0.1; PAFAH1B2 inh: 5.6

Results for COc1cccc2cc(C(=O)OCC(=O)NC3CCCC(C)C3C)c(=O)oc12 (stereo not drawn) ?
pPAFAH inh: 3.6; PAFAH1B3 inh: 9.7; PAFAH2 inh: 19.1; PAFAH1B2 inh: 5.0

What do the screens show for `Cc1cccc(C)c1NC(=S)N(CCCN1CCN(C)CC1)Cc1cccs1`?
pPAFAH inh: -7.6; PME-1 primary: 6.8; Fam108B inh: -2.4; PAFAH1B3 inh: 3.5; PAFAH2 inh: 2.0; PAFAH1B2 inh: -3.6

Results for Cc1nn(CC(=O)NNC(=S)NCC2CCCO2)c(C)c1Br (stereo not drawn) ?
pPAFAH inh: 27.8*; PME-1 primary: -0.9; Fam108B inh: 1.1; PAFAH1B3 inh: 5.8; PAFAH2 inh: -1.4; PAFAH1B2 inh: 4.7

How did COc1cccc(NC(=S)N(C)C2CCN(C)CC2)c1 do in these assays?
pPAFAH inh: 0.7; PME-1 primary: 0.4; Fam108B inh: -0.9; PAFAH1B3 inh: 6.3; PAFAH2 inh: -6.5; PAFAH1B2 inh: 5.0

How did COc1cc(F)ccc1S(=O)(=O)N1CCN(c2ccccc2)CC1 do in these assays?
pPAFAH inh: 3.7; PME-1 primary: 0.2; Fam108B inh: -2.0; PAFAH1B3 inh: 3.4; PAFAH2 inh: 0.0; PAFAH1B2 inh: 4.2

How did COc1ccc(NS(=O)(=O)c2cccc(C(=O)NCC3(N(C)C)CCCCC3)c2)cc1 do in these assays?
pPAFAH inh: 29.5*; PME-1 primary: -3.5; Fam108B inh: -0.5; PAFAH1B3 inh: 6.2; PAFAH2 inh: -5.4; PAFAH1B2 inh: -4.7

How did Cc1cc(/C=N/n2c(COc3ccccc3)nc3ccccc3c2=O)c(O)c([N+](=O)[O-])c1 do in these assays?
pPAFAH inh: 30.6*; PME-1 primary: 2.5; Fam108B inh: 14.2; PAFAH1B3 inh: 16.3; PAFAH2 inh: -7.3; PAFAH1B2 inh: 7.8

Results for Cc1ccc2nc(SCC(=O)N3CCN(c4ccccc4)CC3)[nH]c2c1 ?
pPAFAH inh: 3.0; PME-1 primary: 4.6; Fam108B inh: -3.2; PAFAH1B3 inh: 2.8; PAFAH2 inh: 7.0; PAFAH1B2 inh: 29.9*

What do the screens show for `CCC(CO)Oc1cc(NCc2ccccc2)c2ncn(C(C)C)c2c1` (stereo not drawn)?
pPAFAH inh: 6.6; PAFAH1B3 inh: 10.5; PAFAH2 inh: -4.9; PAFAH1B2 inh: 3.7

What do the screens show for `COc1cccc(CC(NC(C)=O)C(=O)NC2CCN(C(=O)C3CCCCC3)CC2)c1OC` (stereo not drawn)?
PAFAH1B3 inh: 0.9; PAFAH2 inh: 14.6; PAFAH1B2 inh: -1.9
